# Screens deposited in PubChem by The Scripps Research Institute Molecular Screening Center.
# PLC-gamma1 inh = PLC-gamma1 (human) inhibition, primary screen; 0.84% of 370,000 active; P19174; purified PLC-gamma1, fluorogenic substrate, fluorescence; inhibition, % at 12.2 µM; in the data active = inhibition above about 9.5%
# KLK7 zymogen act = activates the human kallikrein-7 zymogen; purified proKLK7, EDANS-DABCYL substrate fluorescence; 100% is mature enzyme control, 0% vehicle; activation, % at 7 µM; 0.9% of 370,000 active;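 active = activation above the mean of all tested compounds plus 3 SD, computed per campaign excluding outliers beyond control limits, cut at about 13% in these data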
# HGIII-sPLA2 inh = Blocks human group III sPLA2 activity. AID 743126. QFRET BODIPY PC-A2 liposome hydrolysis, fluorescence. Q9NZ20. inhibition, % at 12.2 µM. 0.56% of 370,000 active;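 active = inhibition above mean plus 3 SD of compounds lying within the high and low control bounds, cut at about 19% in these data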
# ADAM10 inh = inhibits human ADAM10. O14672. recombinant ADAM10, EDANS/DABCYL FRET peptide cleavage, 3 h. inhibition, % at 7 µM. 0.62% of 370,000 active;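 active = inhibition above a per-campaign cutoff equal to the mean of compounds falling between control-based bounds plus 3 SD, cut at about 20% in these data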
# ADAM17 inh = ADAM17 inhibition, QFRET primary screen; inhibition, % at 6.95 µM; AID 720648; 0.83% of 370,000 active; P78536; recombinant ADAM17, EDANS/DABCYL FRET peptide cleavage;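 active = inhibition above the mean of compounds lying between control limits plus 3 SD, set per campaign, cut at about 8.5% in these data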
# PLC-beta3 inh = inhibitors of human phospholipase C beta3; Purified PLC-beta3, fluorogenic substrate, fluorescence; inhibition, % at 12.2 µM; 0.18% of 370,000 active; AID 720704
# PLCg1 ctr = inhibits human PLC-gamma1 in PLC-beta3 counter-screen; inhibition, % at 12.3 µM; shares compounds with PLC-gamma1 inh; 3.1% of 3,300 active; purified PLC-gamma1, fluorogenic substrate, fluorescence; AID 743258; in the data active = inhibition above about 9.5%
# PLCb3 confirm = confirmation of human PLC-beta3 inhibitors; shares compounds with PLC-gamma1 inh; AID 743261; purified PLC-beta3, fluorogenic substrate fluorescence; 1% of 3,300 active; inhibition, % at 12.3 µM
# A number is an active result; - = inactive; . = no result shown. In the library only some 3.4% were active in any assay of this set; here they are far more common. Cut-off read from the data, not from the text of the source, unless noted: active = inhibition above about 11%; inactive = the rest.
SMILES,PLC-gamma1 inh,KLK7 zymogen act,HGIII-sPLA2 inh,ADAM10 inh,ADAM17 inh,PLC-beta3 inh,PLCg1 ctr,PLCb3 confirm
CCC1C(=O)N(C)CCc2ccccc21 (configuration not stated),12,-,-,-,-,-,-,-
C[C@H](O)[C@@H]1CN2CCc3c([nH]c4c(-c5ccc6c(c5)OCO6)cccc34)[C@@H]2C[C@@H]1N(C)C(=S)NCCc1ccccc1,-,-,-,-,-,-,.,.
Cn1ncc(Br)c1C(=O)NC1CCCCCCC1,-,-,-,-,-,-,.,.
O=C(COC(=O)c1ccccc1[N+](=O)[O-])Nc1cc(S(=O)(=O)N2CCOCC2)ccc1N1CCCC1,12,-,-,-,-,-,-,-
Cn1nnnc1SCCNCc1cccc2ccccc12,-,-,-,-,-,-,.,.
O=C(C(=O)N1CCC(CNS(=O)(=O)c2ccc3ccccc3c2)CC1)c1cc2ccccc2o1,-,-,-,-,-,-,.,.
CCOc1ccc(NC(=S)Nc2ccc(F)cc2)cc1,-,-,-,-,-,-,.,.
CC(C)C(C(=O)NCc1ccco1)N(Cc1ccco1)C(=O)CNS(=O)(=O)c1ccccc1 (configuration not stated),-,-,-,-,-,-,.,.
c1ccc(Cn2ncc3ccccc32)cc1,14.9,-,-,-,-,-,-,-
CC(C)CCNC(=O)CSc1nc2c(c(=O)[nH]1)CCC2,-,.,-,-,-,-,.,.
CCCCCCCCN1C(=O)[C@@H](CC(=O)NCCCCc2ccccc2)C[C@@]2(C(=O)OC)C1=C[C@H](C1CCCC1)O[C@@H]2C,-,-,-,-,-,-,.,.
Cc1[nH]c2ccccc2c1N=Nc1ccc(F)cc1,-,-,-,-,-,-,.,.
CCOC(=O)COc1ccc2c(=O)c(-c3ccccc3)coc2c1,-,-,-,-,-,-,.,.
CCCCNC(=O)C[C@@H]1C[C@@]2(C(=O)OC)CCCCC=C2N(Cc2cccc3ccccc23)C1=O,11,-,-,-,-,-,-,-
CCCc1nc2c(=O)n(C)c(=O)nc-2n(C)n1,55,-,-,-,-,-,43,-
Cc1cc(C)c2c(c1)/C(=N/NS(=O)(=O)c1ccccc1)CCC2,-,-,-,-,-,10.8,-,-
C[C@H]1[C@H](c2ccccc2)Oc2cccc(NCCc3ccccc3)c2S(=O)(=O)N1Cc1ccc(F)cc1,-,-,-,-,-,-,.,.
Cc1nn(Cc2ccc(Cl)cc2Cl)c(C)c1NC(=O)c1ccc(COc2cc(Cl)ccc2Cl)o1,-,-,-,-,-,-,.,.
O=C(Cc1ccccc1)Nc1ccc(N2CCOCC2)cc1N1CCOCC1,15,-,-,-,-,-,-,-
Cc1ccc(S(=O)(=O)CC(=O)Nc2nc(-c3ccccc3)cs2)cc1,-,-,-,-,-,-,.,.
COC(=O)[C@@H]1CC[C@@](C)(c2ccc(OC)cc2)C1(C)C,14,-,-,-,-,-,-,-
CC(C(=O)N=Nc1c(O)[nH]c2ccccc12)n1cnc2ccccc2c1=O (configuration not stated),10.4,-,-,-,-,15.7,-,-
CC(C)(C)C(=O)OC12CCCN(C1)/C(=C/c1ccncc1)C2 (configuration not stated),-,-,-,-,-,-,.,.
CC(C)CN1CN2CCc3ccccc3C2CS1(=O)=O (configuration not stated),-,-,-,-,-,-,.,.
Fc1ccccc1N1CCN(CC2CC3C=CC2C3)CC1 (configuration not stated),12.4,-,-,-,-,10.8,-,-
SMILES,PLC-gamma1 inh,KLK7 zymogen act,HGIII-sPLA2 inh,ADAM10 inh,ADAM17 inh,PLC-beta3 inh,PLCg1 ctr,PLCb3 confirm
O=C(CSc1nnc(-c2ccco2)n1-c1ccc(Cl)cc1)Nc1cccc2ccccc12,-,-,-,-,-,-,.,.
COc1cccc(S(=O)(=O)N(C)C[C@H]2OCc3cnnn3CCCC(=O)N([C@@H](C)CO)C[C@@H]2C)c1,-,-,-,-,-,11,-,-
O=C(NCc1ccccc1Cl)C1CCCN(c2ncccn2)C1 (configuration not stated),-,-,-,-,-,-,.,.
CCOC(=O)C1NC(=O)CC1c1ccccc1 (configuration not stated),11.0,-,-,-,-,-,-,-
CCOC(=O)C1=C(C(=O)OCC)C2N(Cc3ccc(Br)cc3)c3ccccc3[C@@]23C[C@@H](C(=O)OC)N(S(=O)(=O)c2ccc(C(F)(F)F)cc2)C3=N1 (some centres not stated),-,-,-,-,-,-,.,.
CCOC(=O)C1(C(C)(C)CC)CC(CSc2nc3ccccc3[nH]2)OC1=O (configuration not stated),12.5,-,-,-,-,-,-,-
Cc1nn(-c2ccc(Cl)c(Cl)c2Cl)c(=O)c2ccccc12,10.6,-,-,-,-,-,-,-
O=C(Cc1ccccc1)NC1CCCCN(Cc2ccc(Cl)cc2)C1=O (configuration not stated),-,-,-,-,-,-,.,.
O=C(N1CCOCC1)N1CCN(Cc2ccccc2)CC1,10.2,-,-,-,-,-,-,-
NC(Cc1ccc(C(F)(F)F)cc1)c1csc(NC(=O)NCCc2ccccc2)n1 (configuration not stated),12.0,-,-,-,-,-,-,-
O=C(O)Cn1ccnc1[N+](=O)[O-],10.1,-,-,-,-,-,-,-
CC(OC(=O)c1ccc2c(c1)OCO2)C(=O)NC1CCCCC1 (configuration not stated),11,-,-,-,-,-,-,-
Cc1cccc(N(C)C(=O)C2CCCN2S(=O)(=O)c2cccc3nsnc23)c1 (configuration not stated),10.3,-,-,-,-,-,-,-
O=C(COc1ccccc1)N1CCN(c2ccc([N+](=O)[O-])c(N3CCCCC3)c2)CC1,12,-,-,-,-,-,-,-
CN1C(=O)CSC1=NC12CC3CC(CC(C3)C1)C2,10.7,-,-,-,-,-,-,-
CCCCOC(=O)n1c(=O)oc2cc(S(=O)(=O)N3CCCCC3)ccc21,11,-,-,-,-,-,-,-
Cc1c(Br)c(=O)oc2c(Br)c(O)c(O)cc12,-,-,-,-,-,-,.,.
CC(=O)Nc1cccc(NC(=O)c2cc3ccccc3o2)c1,9.7,-,-,-,-,-,-,-
C[C@@H]1C[C@H]2O[C@@H]2/C=C\C=C\C(=O)Cc2cc(O)cc(O)c2C(=O)O1,-,-,-,-,-,-,.,.
O=C1CC(SCCO)C(=O)N1c1ccc(Oc2ccccc2)cc1 (configuration not stated),14.6,-,-,-,-,-,-,-
CC(C)(C)C1CCC(=O)N(CCSc2ccccc2)CC1 (configuration not stated),13,-,-,-,-,-,-,-
CCOC(=O)C1CCN(CC(O)COc2ccc(C(C)(C)CC)cc2)CC1 (configuration not stated),12,-,-,-,-,-,-,-
CCCNC(=O)C1(C)CCN(CCS(=O)(=O)c2ccc(C)cc2)C1 (configuration not stated),-,-,-,-,-,-,.,.
